Experiments:
Details in all cases: concentration: 1 μM, replicates: in singlicate; n = 1
DYRK1B = tested on: DYRK1B
DYRK2 = tested on: DYRK2
EGFR = tested on: EGFR
EIF2AK1 = tested on: EIF2AK1
EPHA1 = tested on: EPHA1
EPHA2 = tested on: EPHA2
EPHA3 = tested on: EPHA3
EPHA4 = tested on: EPHA4
EPHA5 = tested on: EPHA5
EPHA6 = tested on: EPHA6
EPHA7 = tested on: EPHA7
EPHA8 = tested on: EPHA8
EPHB1 = tested on: EPHB1
EPHB2 = tested on: EPHB2
EPHB3 = tested on: EPHB3
EPHB4 = tested on: EPHB4
EPHB6 = tested on: EPHB6
ERBB2 = tested on: ERBB2
ERBB3 = tested on: ERBB3
ERBB4 = tested on: ERBB4
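Further: KINOMEscan kinase panel screen.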

| SMILES | %Inh (DYRK1B) [%] | %Inh (DYRK2) [%] | %Inh (EGFR) [%] | %Inh (EIF2AK1) [%] | %Inh (EPHA1) [%] | %Inh (EPHA2) [%] | %Inh (EPHA3) [%] | %Inh (EPHA4) [%] | %Inh (EPHA5) [%] | %Inh (EPHA6) [%] | %Inh (EPHA7) [%] | %Inh (EPHA8) [%] | %Inh (EPHB1) [%] | %Inh (EPHB2) [%] | %Inh (EPHB3) [%] | %Inh (EPHB4) [%] | %Inh (EPHB6) [%] | %Inh (ERBB2) [%] | %Inh (ERBB3) [%] | %Inh (ERBB4) [%] |
| --- | --- | --- | --- | --- | --- | --- | --- | --- | --- | --- | --- | --- | --- | --- | --- | --- | --- | --- | --- | --- |
| Cl.N#CCc1ccc(Nc2nccc(Nc3ccc(Oc4ccccc4)cc3)n2)cc1 [GW639905] | 0 | 8 | 33 | 5 | 1 | 9 | 0 | 0 | 0 | 0 | 0 | 0 | 0 | 6 | 0 | 0 | 46 | 23 | 96.3 | 53 |
| N#Cc1cnc2cc(-c3cnc(CNCCN4CCOCC4)s3)ccc2c1Nc1ccc(Oc2ccccc2)cc1 [GW664114] | 5 | 14 | 98.1 | 0 | 8 | 0 | 10 | 11 | 0 | 19 | 0 | 25 | 0 | 7 | 10 | 10 | 21 | 79 | 100 | 100 |
| COc1cccc2c(-c3ccncc3)c(-c3ccc(F)cc3)nn12 [GW468513] | 0 | 0 | 71 | 0 | 5 | 17 | 0 | 18 | 0 | 41 | 0 | 3 | 6 | 0 | 38 | 13 | 37 | 50 | 21 | 68 |
| CCOc1nccc(-c2c(-c3ccc(F)cc3)ncn2C2CCNCC2)n1 [SB-249175] | 50 | 6 | 9 | 45 | 10 | 0 | 13 | 4 | 0 | 7 | 0 | 0 | 0 | 11 | 0 | 0 | 14 | 5 | 36 | 30 |
| CCn1cnc2c(NCc3ccccc3)ncnc21 [SKF-96418] | 37 | 15 | 0 | 0 | 0 | 0 | 0 | 7 | 0 | 0 | 0 | 0 | 0 | 0 | 0 | 0 | 0 | 24 | 28 | 4 |
| COc1cc(Nc2nccc(N3CCC(NC(=O)Nc4ccc5c(c4)OCO5)C3)n2)cc(OC)c1OC (centres unmarked) [GSK1379766] | 0 | 0 | 0 | 0 | 14 | 0 | 0 | 7 | 0 | 4 | 0 | 3 | 7 | 0 | 6 | 0 | 97.6 | 0 | 0 | 31 |
| CC(C)(C)c1ccc(C(=O)Nc2cn3cc(-n4ccnc4)ccc3n2)cc1 | 94.8 | 67 | 9 | 0 | 0 | 0 | 16 | 0 | 0 | 12 | 0 | 0 | 3 | 8 | 0 | 0 | 2 | 29 | 8 | 37 |
| O=C(Nc1n[nH]c2nc(-c3ccccc3)ccc12)C1CC1 [SB-708999] | 0 | 12 | 1 | 0 | 15 | 15 | 0 | 0 | 2 | 0 | 7 | 9 | 0 | 20 | 11 | 3 | 41 | 35 | 67 | 0 |
| CN(C)c1ncnc2nc[nH]c12 [SKF-31736] | 39 | 23 | 0 | 0 | 0 | 0 | 8 | 0 | 0 | 0 | 0 | 0 | 0 | 0 | 0 | 0 | 0 | 24 | 13 | 0 |
| COC(=O)Nc1nc2cc(Oc3ccc(NC(=O)Nc4cccc(SC)c4)cc3)ccc2[nH]1.Cl [GW697999] | 0 | 7 | 29 | 0 | 59 | 88 | 15 | 64 | 26 | 92.6 | 54 | 96.8 | 61 | 70 | 19 | 70 | 80 | 32 | 14 | 35 |

— PMC5540273 (PLoS ONE, 2017)
